Source: PubChem BioAssay (Tox21)
Unmarked numbers belong to inactive results. Records with an inconclusive call do not appear. Where a call stands in place of a potency, no number is given. The source made the active and inactive calls. Calls come from the whole dose curve; as a rule, active = well fitted curve in the direction sought with a large enough effect in the repeat runs; inconclusive = weak or mixed curves; inactive = no such curve, though single readings can be large; an effect the other way counts as inactive or inconclusive.

Assays:
[1] = Human pregnane X receptor (PXR) small molecule agonists, qHTS cell viability counter screen (AID 1346977); note: nearly all actives have a fitted effect of over 50% in size
Summary of the method: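 PXR-Luc HepG2 cells (2,000/well, 5% charcoal-stripped FBS) preincubated 5 hr, then exposed to compounds 24 hr at 37 C. Viability read in the same wells by CellTiter-Fluor fluorescence, reagent added at 23 hr, 1 hr incubation.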

[2] = Caspase-3/7 induction in HepG2 cells by small molecules, qHTS assay (AID 1346978); note: nearly all actives have a fitted effect of over 15% in size
Summary of the method: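 Wild-type HepG2 cells (2,000/well) were settled 5 h at 37 C, 5% CO2, then exposed to compounds in DMSO for 17 h. Caspase-3/7 activity was read by luminescence 30 min after adding Caspase-Glo 3/7 reagent at room temperature.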

[3] = Caspase-3/7 induction in CHO-K1 cells by small molecules, qHTS cell viability counter screen (AID 1346979); note: nearly all actives have a fitted effect of over 35% in size
Summary of the method: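 Wild-type CHO-K1 cells (1,500/well) treated with compound after 5 h plating; after 16 h at 37C, viability read as CellTiter-Fluor fluorescence following 1 h reagent incubation, in the same wells as the caspase read.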

[4] = Caspase-3/7 induction in CHO-K1 cells by small molecules, qHTS assay (AID 1346980); note: nearly all actives have a fitted effect of over 15% in size
Summary of the method: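 Wild-type cells were seeded at 1,500 per well and settled 5 hr at 37 C, 5% CO2, then exposed to DMSO-dissolved compounds for 17 hr. Caspase-Glo 3/7 reagent was added, and luminescence was read after 30min at room temperature.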

[5] = Caspase-3/7 induction in HepG2 cells by small molecules, qHTS cell viability counter screen (AID 1346981); note: series mostly up to about 92 µM; nearly all actives have a fitted effect of over 30% in size
Summary of the method: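 In this quantitative HTS counter screen, compounds delivered in DMSO were left on unmodified HepG2 cells for 16 hr at 37 C. Viability was then determined fluorometrically with CellTiter-Fluor, in parallel with caspase-3/7 induction in the same wells.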

[6] = target: Nuclear receptor subfamily 1 group I member 2 (Homo sapiens) (UniProt O75469); assay: Human pregnane X receptor (PXR) small molecule agonists, qHTS assay (AID 1346982); note: nearly all actives have a fitted effect of over 35% in size; note: potency is the fitted concentration of half-maximal effect
Summary of the method: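 Reporter HepG2 cells expressing PXR-Luc are cultured in charcoal-stripped FBS (5%), treated with compounds for 24 hr at 37 C, and assayed by ONE-Glo luminescence after 30 min at room temperature.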

[7] = target: Cytochrome P450 2C19 (Homo sapiens) (UniProt P33261); assay: Cytochrome P450 Family 2 Subfamily C Member 19 (CYP2C19) small molecule antagonists: luciferase reporter qHTS assay (AID 1671197); note: nearly all actives have a fitted effect of over 65% in size; note: potency is the fitted concentration of half-maximal effect
Summary of the method: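 P450-Glo CYP2C19 system: enzyme-substrate mix with compound 10 min at room temperature, then NADPH regeneration solution, 1 h at 37C. Proluciferin-to-luciferin conversion detected by luminescence after 20 min with detection reagent; ketoconazole as positive control.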

[8] = target: Cytochrome P450 2C9 (Homo sapiens) (UniProt P11712); assay: Cytochrome P450 Family 2 Subfamily C Member 9 (CYP2C9) small molecule antagonists: luciferase reporter qHTS assay (AID 1671198); note: nearly all actives have a fitted effect of over 50% in size; note: potency is the fitted concentration of half-maximal effect
Summary of the method: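 CYP2C9 activity was measured with a P450-Glo proluciferin substrate. Enzyme–substrate mix was held with compound for 10 min at room temperature, then NADPH regeneration solution was added for 1 h at 37C. Luciferin product was read as luminescence.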

[9] = target: Voltage-gated inwardly rectifying potassium channel KCNH2 (Homo sapiens) (UniProt Q12809); assay: Human Ether-a-go-go-Related Gene (hERG) channel small molecule antagonists: fluorescence cell-based qHTS assay (AID 1671200);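 note: hERG-expressing U2OS cells given a thallium stimulus after FluxOR II dye loading; series mostly up to about 77 µM; nearly all actives have a fitted effect of over 50% in size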
Summary of the method: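 hERG-U2OS cells plated overnight at 37 C, loaded with FluxOR II dye 1 h at RT in dark; after 10 min, thallium stimulus added. Fluorescence (480/540 nm) read kinetically for 2 min at 1 s intervals.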

[10] = target: Cytochrome P450 3A4 (Homo sapiens) (UniProt P08684); assay: Cytochrome P450 Family 3 Subfamily A Member 4 (CYP3A4) small molecule antagonists: luciferase reporter qHTS assay (AID 1671201); note: series mostly up to about 120 µM; nearly all actives have a fitted effect of over 50% in size
Summary of the method: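 P450-Glo CYP3A4 luminescent assay: compounds preincubated 10 min at room temperature with enzyme and proluciferin substrate, NADPH regeneration added, 1 h room-temperature reaction, stopped with luciferin detection reagent; luminescence read after 20 min. Ketoconazole positive control.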

[11] = target: Cytochrome P450 2D6 (Homo sapiens) (UniProt P10635); assay: Cytochrome P450 Family 2 Subfamily D Member 6 (CYP2D6) small molecule antagonists: luciferase reporter qHTS assay (AID 1671196); note: nearly all actives have a fitted effect of over 50% in size; note: potency is the fitted concentration of half-maximal effect
Summary of the method: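 Test chemicals meet CYP2D6 plus proluciferin substrate (10 min, RT); NADPH regenerating solution then drives turnover for 1 h. Detection reagent halts the reaction; luminescence measured after 20 min.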

[12] = target: Cytochrome P450 1A2 (Homo sapiens) (UniProt P05177); assay: Cytochrome P450 Family 1 Subfamily A Member 2 (CYP1A2) small molecule antagonists: luciferase reporter qHTS assay (AID 1671199); note: nearly all actives have a fitted effect of over 50% in size; note: potency is the fitted concentration of half-maximal effect
Summary of the method: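 Steps: enzyme-substrate mix dispensed; test compounds and furafylline control pinned in; 10 min room temperature; NADPH regeneration solution added, 1 h; reaction stopped with luciferin detection reagent; luminescence read after 20 min.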

Cytochrome P450 1A2 (Homo sapiens), sequence (P05177 whole entry, looked up): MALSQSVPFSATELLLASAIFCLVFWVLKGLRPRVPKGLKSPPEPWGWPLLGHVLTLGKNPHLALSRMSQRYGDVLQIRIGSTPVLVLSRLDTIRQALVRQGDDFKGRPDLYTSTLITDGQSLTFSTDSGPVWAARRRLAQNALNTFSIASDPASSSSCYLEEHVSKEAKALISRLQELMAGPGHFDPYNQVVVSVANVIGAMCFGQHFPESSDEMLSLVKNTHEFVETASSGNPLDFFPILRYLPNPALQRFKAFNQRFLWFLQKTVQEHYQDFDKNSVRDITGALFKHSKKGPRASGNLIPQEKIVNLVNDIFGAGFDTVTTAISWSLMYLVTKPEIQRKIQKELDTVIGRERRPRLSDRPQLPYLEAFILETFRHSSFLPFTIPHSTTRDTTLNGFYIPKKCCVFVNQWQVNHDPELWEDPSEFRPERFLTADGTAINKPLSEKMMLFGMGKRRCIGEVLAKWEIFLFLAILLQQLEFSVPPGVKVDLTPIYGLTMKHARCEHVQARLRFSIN
Cytochrome P450 2C19 (Homo sapiens), sequence (P33261 whole entry, looked up): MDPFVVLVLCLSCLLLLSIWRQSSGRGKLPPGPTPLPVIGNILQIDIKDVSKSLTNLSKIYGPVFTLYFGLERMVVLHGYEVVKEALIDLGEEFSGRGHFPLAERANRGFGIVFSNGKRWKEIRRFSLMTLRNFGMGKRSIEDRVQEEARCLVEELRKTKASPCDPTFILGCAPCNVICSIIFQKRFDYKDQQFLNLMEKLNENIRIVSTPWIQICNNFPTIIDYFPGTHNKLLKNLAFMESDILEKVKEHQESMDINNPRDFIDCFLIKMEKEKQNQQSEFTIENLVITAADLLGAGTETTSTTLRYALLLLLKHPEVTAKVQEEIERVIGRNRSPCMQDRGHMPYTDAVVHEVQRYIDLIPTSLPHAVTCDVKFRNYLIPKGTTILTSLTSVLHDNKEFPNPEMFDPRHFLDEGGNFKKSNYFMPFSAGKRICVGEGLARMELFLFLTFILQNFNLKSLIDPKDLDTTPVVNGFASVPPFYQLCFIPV
Cytochrome P450 2C9 (Homo sapiens), sequence (P11712 whole entry, looked up): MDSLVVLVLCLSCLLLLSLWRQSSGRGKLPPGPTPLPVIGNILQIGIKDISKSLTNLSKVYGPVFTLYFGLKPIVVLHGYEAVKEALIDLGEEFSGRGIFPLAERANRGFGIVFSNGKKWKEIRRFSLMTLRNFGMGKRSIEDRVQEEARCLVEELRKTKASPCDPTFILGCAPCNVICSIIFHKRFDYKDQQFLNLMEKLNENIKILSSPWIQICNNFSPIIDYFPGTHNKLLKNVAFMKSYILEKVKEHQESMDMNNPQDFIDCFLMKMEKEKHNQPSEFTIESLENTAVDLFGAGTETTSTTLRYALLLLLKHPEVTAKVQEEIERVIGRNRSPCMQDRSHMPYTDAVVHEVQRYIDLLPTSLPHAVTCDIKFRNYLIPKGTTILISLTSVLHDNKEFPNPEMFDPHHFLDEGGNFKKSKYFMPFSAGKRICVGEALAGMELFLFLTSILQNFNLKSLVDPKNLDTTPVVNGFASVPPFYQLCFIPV
Nuclear receptor subfamily 1 group I member 2 (Homo sapiens), sequence (O75469 whole entry, looked up): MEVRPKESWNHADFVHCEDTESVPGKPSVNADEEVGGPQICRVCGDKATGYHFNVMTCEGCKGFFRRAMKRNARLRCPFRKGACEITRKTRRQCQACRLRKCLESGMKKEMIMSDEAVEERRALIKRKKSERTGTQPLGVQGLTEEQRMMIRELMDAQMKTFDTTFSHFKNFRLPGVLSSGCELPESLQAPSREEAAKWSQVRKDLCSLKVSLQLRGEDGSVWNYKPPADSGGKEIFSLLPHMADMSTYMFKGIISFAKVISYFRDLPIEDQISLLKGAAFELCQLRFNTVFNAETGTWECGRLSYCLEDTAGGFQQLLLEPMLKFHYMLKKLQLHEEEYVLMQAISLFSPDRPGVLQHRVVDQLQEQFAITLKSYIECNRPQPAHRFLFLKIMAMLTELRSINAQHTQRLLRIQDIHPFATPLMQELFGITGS
Cytochrome P450 2D6 (Homo sapiens), sequence (P10635 whole entry, looked up): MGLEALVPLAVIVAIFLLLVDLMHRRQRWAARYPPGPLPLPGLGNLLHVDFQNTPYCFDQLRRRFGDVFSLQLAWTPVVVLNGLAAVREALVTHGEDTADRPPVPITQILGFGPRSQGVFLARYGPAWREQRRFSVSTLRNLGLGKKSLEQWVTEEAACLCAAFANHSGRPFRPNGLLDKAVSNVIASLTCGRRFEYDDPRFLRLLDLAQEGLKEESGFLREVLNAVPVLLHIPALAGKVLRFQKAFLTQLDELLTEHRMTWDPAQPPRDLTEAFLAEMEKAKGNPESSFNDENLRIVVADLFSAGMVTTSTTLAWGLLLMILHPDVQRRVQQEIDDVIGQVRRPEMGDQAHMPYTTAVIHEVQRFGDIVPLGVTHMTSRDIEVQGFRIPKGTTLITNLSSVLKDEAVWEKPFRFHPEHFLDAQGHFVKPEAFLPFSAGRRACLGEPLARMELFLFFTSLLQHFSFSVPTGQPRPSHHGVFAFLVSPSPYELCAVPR
Cytochrome P450 3A4 (Homo sapiens), sequence (P08684 whole entry, looked up): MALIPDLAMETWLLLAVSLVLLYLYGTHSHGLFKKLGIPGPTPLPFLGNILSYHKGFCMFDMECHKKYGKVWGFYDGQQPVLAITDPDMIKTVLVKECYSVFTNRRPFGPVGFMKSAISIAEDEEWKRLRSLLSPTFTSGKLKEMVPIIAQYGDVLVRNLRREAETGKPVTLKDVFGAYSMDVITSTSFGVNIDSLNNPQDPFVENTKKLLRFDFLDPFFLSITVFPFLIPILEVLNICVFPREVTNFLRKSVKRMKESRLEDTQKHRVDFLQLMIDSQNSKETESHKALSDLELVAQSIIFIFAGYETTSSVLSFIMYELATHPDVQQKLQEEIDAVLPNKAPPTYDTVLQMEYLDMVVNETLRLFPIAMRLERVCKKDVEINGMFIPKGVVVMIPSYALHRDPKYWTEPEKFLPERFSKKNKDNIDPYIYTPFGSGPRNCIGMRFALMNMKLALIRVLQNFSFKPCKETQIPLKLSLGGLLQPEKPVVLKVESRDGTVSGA
Voltage-gated inwardly rectifying potassium channel KCNH2 (Homo sapiens), sequence (Q12809 whole entry, looked up): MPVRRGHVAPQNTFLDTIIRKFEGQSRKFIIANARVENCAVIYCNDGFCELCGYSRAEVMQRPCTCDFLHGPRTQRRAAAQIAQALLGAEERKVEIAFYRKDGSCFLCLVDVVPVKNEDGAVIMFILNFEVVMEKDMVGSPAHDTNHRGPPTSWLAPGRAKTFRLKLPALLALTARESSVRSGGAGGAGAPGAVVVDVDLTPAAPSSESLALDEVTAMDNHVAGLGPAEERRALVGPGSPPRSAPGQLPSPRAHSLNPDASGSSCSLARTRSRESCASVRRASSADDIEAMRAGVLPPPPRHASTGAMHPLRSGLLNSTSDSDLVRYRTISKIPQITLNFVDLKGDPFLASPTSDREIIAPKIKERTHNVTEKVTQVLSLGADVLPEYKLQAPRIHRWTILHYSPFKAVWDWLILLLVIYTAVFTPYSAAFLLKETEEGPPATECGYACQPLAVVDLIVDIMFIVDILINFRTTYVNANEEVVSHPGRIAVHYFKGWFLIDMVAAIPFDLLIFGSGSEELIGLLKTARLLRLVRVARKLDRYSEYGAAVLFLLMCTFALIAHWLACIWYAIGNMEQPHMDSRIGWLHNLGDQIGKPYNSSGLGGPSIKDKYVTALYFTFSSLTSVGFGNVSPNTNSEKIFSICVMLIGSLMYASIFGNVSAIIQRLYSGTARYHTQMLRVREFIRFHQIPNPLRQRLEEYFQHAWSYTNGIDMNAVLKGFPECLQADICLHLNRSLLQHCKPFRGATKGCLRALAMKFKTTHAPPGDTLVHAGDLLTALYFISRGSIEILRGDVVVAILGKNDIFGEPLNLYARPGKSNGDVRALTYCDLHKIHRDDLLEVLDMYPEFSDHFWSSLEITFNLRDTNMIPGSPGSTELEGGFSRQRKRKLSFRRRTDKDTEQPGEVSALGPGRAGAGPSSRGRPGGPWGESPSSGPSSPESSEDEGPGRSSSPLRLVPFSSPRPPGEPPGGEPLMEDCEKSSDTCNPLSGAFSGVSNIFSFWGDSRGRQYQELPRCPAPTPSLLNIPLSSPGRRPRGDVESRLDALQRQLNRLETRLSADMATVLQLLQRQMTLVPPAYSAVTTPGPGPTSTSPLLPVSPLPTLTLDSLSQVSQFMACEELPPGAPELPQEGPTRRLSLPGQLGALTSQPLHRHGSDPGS

SMILES: CC(C)(O)C(=O)O
- Potency [1]: inactive
- Potency [2]: inactive
- Potency [3]: inactive
- Potency [4]: inactive
- Potency [5]: inactive
- Potency [6]: inactive
- Potency [7]: inactive
- Potency [8]: inactive
- Potency [9]: inactive
- Potency [10]: inactive

SMILES: CC(C)CCCCCCCOC(=O)c1ccc(C(=O)OCCCCCCCC(C)C)c(C(=O)OCCCCCCCC(C)C)c1
- Potency [2]: inactive
- Potency [4]: inactive
- Potency [5]: inactive
- Potency [6]: 19 µM (active)
- Potency [11]: inactive
- Potency [7]: inactive
- Potency [9]: inactive

SMILES: CCOC(OCC)OCC
- Potency [1]: inactive
- Potency [2]: inactive
- Potency [3]: inactive
- Potency [4]: inactive
- Potency [5]: inactive
- Potency [6]: inactive
- Potency [11]: inactive
- Potency [7]: inactive
- Potency [8]: inactive
- Potency [10]: inactive

SMILES: CCCCOC(=O)CC#N
- Potency [2]: inactive
- Potency [3]: inactive
- Potency [4]: inactive
- Potency [5]: inactive
- Potency [6]: inactive
- Potency [11]: 5.27 µM (active)
- Potency [7]: 7.44 µM (active)
- Potency [8]: 7.44 µM (active)
- Potency [12]: 7.44 µM (active)
- Potency [9]: inactive
- Potency [10]: inactive

SMILES: CCC(=O)O[C@]1(C(=O)COC)[C@@H](C)C[C@H]2[C@@H]3CCC4=CC(=O)C=C[C@]4(C)C3(F)[C@@H](O)C[C@@]21C (stereo partly drawn)
- Potency [1]: inactive
- Potency [2]: inactive
- Potency [3]: inactive
- Potency [4]: inactive
- Potency [5]: inactive
- Potency [6]: 16.8 µM (active)
- Potency [11]: 15.5 µM (active)
- Potency [7]: inactive
- Potency [12]: inactive
- Potency [9]: inactive

SMILES: O=C1C=CCCC1
- Potency [1]: inactive
- Potency [3]: inactive
- Potency [4]: inactive
- Potency [5]: inactive
- Potency [6]: inactive
- Potency [11]: inactive
- Potency [7]: inactive
- Potency [8]: inactive
- Potency [12]: inactive
- Potency [9]: inactive
- Potency [10]: inactive

SMILES: O=C(O)c1ccccc1-n1cc(C(=O)O)c(=O)c2cc(Nc3c(F)cc(F)cc3Cl)c(Cl)cc21
- Potency [1]: inactive
- Potency [2]: inactive
- Potency [3]: inactive
- Potency [4]: inactive
- Potency [5]: inactive
- Potency [6]: inactive
- Potency [11]: inactive
- Potency [7]: inactive
- Potency [12]: inactive
- Potency [10]: inactive

SMILES: CCOC(=O)CC(O)(CC(=O)OCC)C(=O)OCC
- Potency [2]: inactive
- Potency [3]: inactive
- Potency [4]: inactive
- Potency [5]: inactive
- Potency [6]: inactive
- Potency [11]: inactive
- Potency [7]: 35.6 µM (active)
- Potency [8]: 8.94 µM (active)
- Potency [9]: inactive
- Potency [10]: inactive

SMILES: N#C[C@@H]1CC(F)(F)CN1C(=O)CNC1CC2CCC(C1)N2c1ncccn1 (stereo partly drawn)
- Potency [2]: inactive
- Potency [3]: inactive
- Potency [4]: inactive
- Potency [5]: inactive
- Potency [6]: inactive
- Potency [11]: 12.6 µM (active)
- Potency [7]: 71 µM (active)
- Potency [8]: 35.6 µM (active)
- Potency [12]: inactive
- Potency [9]: inactive

SMILES: Oc1ccc(Oc2ccccc2)cc1
- Potency [1]: inactive
- Potency [2]: inactive
- Potency [4]: inactive
- Potency [5]: inactive
- Potency [6]: 46.1 µM (active)
- Potency [11]: 26.8 µM (active)
- Potency [7]: 26.8 µM (active)
- Potency [8]: 26.8 µM (active)
- Potency [10]: inactive
